Data on 4 sequences can be found in publication PMC11006913.

What all share (assay): PBM; 200 nM protein, PBS
Holding throughout (conditions): dsDNA, one strand shown

For test [1], the target named is HESX1 (Homo sapiens, UniProt Q9UBX0 95-180, R165K).
The target of test [2] is SHOX (Homo sapiens, UniProt O15266 103-189).
The target in test [3] is ALX4 (Homo sapiens, UniProt Q9H161 200-286, Q225E).
For test [4], the target named is HESX1 (Homo sapiens, UniProt Q9UBX0 95-180).
The target in test [5] is MSX2 (Homo sapiens, UniProt P35548 130-214, R199I).
For test [6], the target named is ALX1 (Homo sapiens, UniProt Q15699 118-204, L144V).
For test [7], the target named is ALX3 (Homo sapiens, UniProt O95076 139-225, N203Q).
Test [8] concerns the target SHOX (Homo sapiens, UniProt O15266 103-189, R173C).
For test [9], the target named is ALX1 (Homo sapiens, UniProt Q15699 118-204, L144R).
Test [10] addresses ALX3 (Homo sapiens, UniProt O95076 139-225).
The target in test [11] is PROP1 (Homo sapiens, UniProt O75360 56-141).
The target of test [12] is HESX1 (Homo sapiens, UniProt Q9UBX0 95-180, R109Q).
The target in test [13] is PROP1 (Homo sapiens, UniProt O75360 56-141, R99H).
The target of test [14] is ALX3 (Homo sapiens, UniProt O95076 139-225, L168Q).
Test [15] addresses HESX1 (Homo sapiens, UniProt Q9UBX0 95-180, P111T).
Test [16] addresses ALX3 (Homo sapiens, UniProt O95076 139-225, L168V).
Test [17] deals with PROP1 (Homo sapiens, UniProt O75360 56-141, F88S).
Test [18] has as its target HESX1 (Homo sapiens, UniProt Q9UBX0 95-180, F115L).
Test [19] deals with ALX1 (Homo sapiens, UniProt Q15699 118-204).
Test [20] has as its target ALX3 (Homo sapiens, UniProt O95076 139-225, N203S).

Sequence of ALX1 (Homo sapiens, UniProt Q15699 118-204, L144R) (Q15699 118-204 L144R): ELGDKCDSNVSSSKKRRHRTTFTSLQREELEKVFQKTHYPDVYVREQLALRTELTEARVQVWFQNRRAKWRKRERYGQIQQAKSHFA
Sequence of ALX1 (Homo sapiens, UniProt Q15699 118-204) (Q15699 118-204): as the sequence (Q15699 118-204 L144R) above, with R27L counted along it
Sequence of PROP1 (Homo sapiens, UniProt O75360 56-141) (O75360 56-141): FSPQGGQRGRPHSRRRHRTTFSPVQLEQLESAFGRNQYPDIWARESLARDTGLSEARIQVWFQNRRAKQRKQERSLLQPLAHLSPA
Sequence of ALX3 (Homo sapiens, UniProt O95076 139-225, L168V) (O95076 139-225 L168V): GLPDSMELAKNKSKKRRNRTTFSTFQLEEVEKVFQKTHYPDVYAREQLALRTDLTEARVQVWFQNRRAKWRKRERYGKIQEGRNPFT
Sequence of SHOX (Homo sapiens, UniProt O15266 103-189) (O15266 103-189): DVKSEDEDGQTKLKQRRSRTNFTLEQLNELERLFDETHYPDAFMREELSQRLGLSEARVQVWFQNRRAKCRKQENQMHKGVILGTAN
Sequence of SHOX (Homo sapiens, UniProt O15266 103-189, R173C) (O15266 103-189 R173C): as the sequence (O15266 103-189) above, with R71C counted along it
Sequence of ALX3 (Homo sapiens, UniProt O95076 139-225) (O95076 139-225): as the sequence (O95076 139-225 L168V) above, with V30L counted along it
Sequence of HESX1 (Homo sapiens, UniProt Q9UBX0 95-180) (Q9UBX0 95-180): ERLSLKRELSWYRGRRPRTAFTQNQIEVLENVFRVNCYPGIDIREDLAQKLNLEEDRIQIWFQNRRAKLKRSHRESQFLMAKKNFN
Sequence of PROP1 (Homo sapiens, UniProt O75360 56-141, F88S) (O75360 56-141 F88S): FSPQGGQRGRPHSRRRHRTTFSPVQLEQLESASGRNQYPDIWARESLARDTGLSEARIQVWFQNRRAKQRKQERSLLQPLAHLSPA
Sequence of HESX1 (Homo sapiens, UniProt Q9UBX0 95-180, R109Q) (Q9UBX0 95-180 R109Q): as the sequence (Q9UBX0 95-180) above, with R15Q counted along it
Sequence of ALX3 (Homo sapiens, UniProt O95076 139-225, N203Q) (O95076 139-225 N203Q): as the sequence (O95076 139-225 L168V) above, with V30L, N65Q counted along it
Sequence of ALX4 (Q9H161 200-286 Q225E): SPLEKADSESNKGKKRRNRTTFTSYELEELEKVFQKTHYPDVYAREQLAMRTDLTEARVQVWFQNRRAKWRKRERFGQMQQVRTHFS
Sequence of HESX1 (Homo sapiens, UniProt Q9UBX0 95-180, F115L) (Q9UBX0 95-180 F115L): as the sequence (Q9UBX0 95-180) above, with F21L counted along it
Sequence of PROP1 (Homo sapiens, UniProt O75360 56-141, R99H) (O75360 56-141 R99H): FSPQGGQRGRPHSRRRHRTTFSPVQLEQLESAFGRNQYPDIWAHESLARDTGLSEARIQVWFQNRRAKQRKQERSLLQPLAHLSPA
Sequence of ALX3 (Homo sapiens, UniProt O95076 139-225, N203S) (O95076 139-225 N203S): as the sequence (O95076 139-225 L168V) above, with V30L, N65S counted along it
Sequence of HESX1 (Homo sapiens, UniProt Q9UBX0 95-180, P111T) (Q9UBX0 95-180 P111T): as the sequence (Q9UBX0 95-180) above, with P17T counted along it
Sequence of HESX1 (Homo sapiens, UniProt Q9UBX0 95-180, R165K) (Q9UBX0 95-180 R165K): as the sequence (Q9UBX0 95-180) above, with R71K counted along it
Sequence of ALX1 (Homo sapiens, UniProt Q15699 118-204, L144V) (Q15699 118-204 L144V): as the sequence (Q15699 118-204 L144R) above, with R27V counted along it
Sequence of MSX2 (P35548 130-214 R199I): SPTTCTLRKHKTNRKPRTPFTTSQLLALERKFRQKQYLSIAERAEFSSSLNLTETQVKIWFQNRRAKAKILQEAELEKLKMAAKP
Sequence of ALX3 (Homo sapiens, UniProt O95076 139-225, L168Q) (O95076 139-225 L168Q): as the sequence (O95076 139-225 L168V) above, with V30Q counted along it

Consider AATTAATG, for which the binding signal was 12.1 upbm affinity estimate (log intensity, higher = more binding, comparable within an allelic series) in test [1]; 11.8 upbm affinity estimate (log intensity, higher = more binding, comparable within an allelic series) in [2]; 13.4 upbm affinity estimate (log intensity, higher = more binding, comparable within an allelic series) in test [3]; 12.1 upbm affinity estimate (log intensity, higher = more binding, comparable within an allelic series) in [4]; 12.5 upbm affinity estimate (log intensity, higher = more binding, comparable within an allelic series) in test [5]; 11.9 upbm affinity estimate (log intensity, higher = more binding, comparable within an allelic series) in test [6]. The binding signal in test [7] was 8.41 upbm affinity estimate (log intensity, higher = more binding, comparable within an allelic series); in test [8], 9.48 upbm affinity estimate (log intensity, higher = more binding, comparable within an allelic series); in test [9], 11.5 upbm affinity estimate (log intensity, higher = more binding, comparable within an allelic series); in test [10], 12.6 upbm affinity estimate (log intensity, higher = more binding, comparable within an allelic series); in test [11] it was 11.4 upbm affinity estimate (log intensity, higher = more binding, comparable within an allelic series); in [12] it was 9.35 upbm affinity estimate (log intensity, higher = more binding, comparable within an allelic series). The binding signal in test [13] was 11.3 upbm affinity estimate (log intensity, higher = more binding, comparable within an allelic series); in test [14] it was 10.7 upbm affinity estimate (log intensity, higher = more binding, comparable within an allelic series); in test [15], 10.7 upbm affinity estimate (log intensity, higher = more binding, comparable within an allelic series); in test [16], 10.3 upbm affinity estimate (log intensity, higher = more binding, comparable within an allelic series); in test [17] it was 7.86 upbm affinity estimate (log intensity, higher = more binding, comparable within an allelic series); in [18] it was 7.83 upbm affinity estimate (log intensity, higher = more binding, comparable within an allelic series). For the same sequence, the binding signal in test [19] is 12.5 upbm affinity estimate (log intensity, higher = more binding, comparable within an allelic series); in test [20], 8.55 upbm affinity estimate (log intensity, higher = more binding, comparable within an allelic series).

ATAATTAA: the binding signal was 13.5 upbm affinity estimate (log intensity, higher = more binding, comparable within an allelic series) in [1]; 12.7 upbm affinity estimate (log intensity, higher = more binding, comparable within an allelic series) in test [2]; 14.2 upbm affinity estimate (log intensity, higher = more binding, comparable within an allelic series) in test [3]; 13.3 upbm affinity estimate (log intensity, higher = more binding, comparable within an allelic series) in [4]; 13 upbm affinity estimate (log intensity, higher = more binding, comparable within an allelic series) in test [5]; 12.3 upbm affinity estimate (log intensity, higher = more binding, comparable within an allelic series) in test [6]. For the same sequence, the binding signal in test [7] is 8.66 upbm affinity estimate (log intensity, higher = more binding, comparable within an allelic series); in [8], 10.3 upbm affinity estimate (log intensity, higher = more binding, comparable within an allelic series); in test [9] it was 11.9 upbm affinity estimate (log intensity, higher = more binding, comparable within an allelic series); in test [10], 12.9 upbm affinity estimate (log intensity, higher = more binding, comparable within an allelic series); in test [11] it was 11.9 upbm affinity estimate (log intensity, higher = more binding, comparable within an allelic series); in test [12], 9.82 upbm affinity estimate (log intensity, higher = more binding, comparable within an allelic series). For the same sequence, the binding signal in test [13] was 11.9 upbm affinity estimate (log intensity, higher = more binding, comparable within an allelic series); in [14], 11.2 upbm affinity estimate (log intensity, higher = more binding, comparable within an allelic series); in [15] it was 12 upbm affinity estimate (log intensity, higher = more binding, comparable within an allelic series); in test [16] it was 10.9 upbm affinity estimate (log intensity, higher = more binding, comparable within an allelic series); in test [17], 8.13 upbm affinity estimate (log intensity, higher = more binding, comparable within an allelic series); in [18], 8.29 upbm affinity estimate (log intensity, higher = more binding, comparable within an allelic series). In addition, the binding signal is 12.8 upbm affinity estimate (log intensity, higher = more binding, comparable within an allelic series) in test [19] and 8.77 upbm affinity estimate (log intensity, higher = more binding, comparable within an allelic series) in test [20].

Consider GTAATTAA, for which the binding signal in test [1] is 13.2 upbm affinity estimate (log intensity, higher = more binding, comparable within an allelic series); in test [2], 12.8 upbm affinity estimate (log intensity, higher = more binding, comparable within an allelic series); in test [3] it was 14 upbm affinity estimate (log intensity, higher = more binding, comparable within an allelic series); in test [4], 13.3 upbm affinity estimate (log intensity, higher = more binding, comparable within an allelic series); in test [5], 13.2 upbm affinity estimate (log intensity, higher = more binding, comparable within an allelic series); in [6] it was 12.2 upbm affinity estimate (log intensity, higher = more binding, comparable within an allelic series). Also, the binding signal in test [7] is 8.59 upbm affinity estimate (log intensity, higher = more binding, comparable within an allelic series); in test [8] it was 10.3 upbm affinity estimate (log intensity, higher = more binding, comparable within an allelic series); in test [9] it was 11.8 upbm affinity estimate (log intensity, higher = more binding, comparable within an allelic series); in test [10], 12.9 upbm affinity estimate (log intensity, higher = more binding, comparable within an allelic series); in [11] it was 11.9 upbm affinity estimate (log intensity, higher = more binding, comparable within an allelic series); in [12] it was 9.89 upbm affinity estimate (log intensity, higher = more binding, comparable within an allelic series). The binding signal is 11.8 upbm affinity estimate (log intensity, higher = more binding, comparable within an allelic series) in [13]; 11.2 upbm affinity estimate (log intensity, higher = more binding, comparable within an allelic series) in [14]; 11.8 upbm affinity estimate (log intensity, higher = more binding, comparable within an allelic series) in test [15]; 10.8 upbm affinity estimate (log intensity, higher = more binding, comparable within an allelic series) in [16]; 7.99 upbm affinity estimate (log intensity, higher = more binding, comparable within an allelic series) in [17]; 8.12 upbm affinity estimate (log intensity, higher = more binding, comparable within an allelic series) in test [18]. In addition, the binding signal in test [19] is 12.9 upbm affinity estimate (log intensity, higher = more binding, comparable within an allelic series); in test [20] it was 8.7 upbm affinity estimate (log intensity, higher = more binding, comparable within an allelic series).

As to CATAATTA, the binding signal in test [1] is 12.9 upbm affinity estimate (log intensity, higher = more binding, comparable within an allelic series); in test [2], 12.4 upbm affinity estimate (log intensity, higher = more binding, comparable within an allelic series); in test [3] it was 13.7 upbm affinity estimate (log intensity, higher = more binding, comparable within an allelic series); in test [4] it was 12.9 upbm affinity estimate (log intensity, higher = more binding, comparable within an allelic series); in [5], 12.8 upbm affinity estimate (log intensity, higher = more binding, comparable within an allelic series); in [6], 12 upbm affinity estimate (log intensity, higher = more binding, comparable within an allelic series). The binding signal in test [7] is 8.61 upbm affinity estimate (log intensity, higher = more binding, comparable within an allelic series); in test [8], 10 upbm affinity estimate (log intensity, higher = more binding, comparable within an allelic series); in test [9], 11.6 upbm affinity estimate (log intensity, higher = more binding, comparable within an allelic series); in test [10] it was 12.6 upbm affinity estimate (log intensity, higher = more binding, comparable within an allelic series); in test [11], 11.8 upbm affinity estimate (log intensity, higher = more binding, comparable within an allelic series); in test [12] it was 9.21 upbm affinity estimate (log intensity, higher = more binding, comparable within an allelic series). Also, the binding signal in test [13] is 11.5 upbm affinity estimate (log intensity, higher = more binding, comparable within an allelic series); in [14], 10.8 upbm affinity estimate (log intensity, higher = more binding, comparable within an allelic series); in test [15], 11.3 upbm affinity estimate (log intensity, higher = more binding, comparable within an allelic series); in test [16] it was 10.4 upbm affinity estimate (log intensity, higher = more binding, comparable within an allelic series); in test [17] it was 8.12 upbm affinity estimate (log intensity, higher = more binding, comparable within an allelic series); in test [18], 7.94 upbm affinity estimate (log intensity, higher = more binding, comparable within an allelic series). Moreover, the binding signal is 12.6 upbm affinity estimate (log intensity, higher = more binding, comparable within an allelic series) in test [19] and 8.73 upbm affinity estimate (log intensity, higher = more binding, comparable within an allelic series) in test [20].
